Shiga toxin inh: Shiga toxin inhibition; Vero cells, Shiga toxin protein synthesis inhibition reporter; inhibition, % at 38.7 µM; 290,000 compounds, 9.2% hits; in the data active means inhibition mostly above about 28%, no sharp cut-off; inactive means mostly below about 43%; further: 0% is about no effect
NS1 inh: inhibitors of influenza NS1 protein function; Potency, µM (top dose mostly 46.1 µM), for the others: at the top dose activity, positive = more growth; 270,000 compounds, 0.4% hits; AID 2326; calls by dose curve; further: potency means the concentration at half of the fitted maximal effect; actives are rising curves; nearly all actives have a fitted effect of over 50% in size
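Recovery from NS1-induced slow growth read by OD600 in budding yeast switched to galactose assay medium (pH 6.0, -URA) at 1:100 dilution. Compound 23 nl per well; the matching strain lacking NS1 serves as control.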
Cycloheximide cs: counter-screen hit for Shiga toxin inhibitors, cycloheximide | max response, % | 300,000 compounds, 12% hits | AID 2314 | cell reporter, cycloheximide protein synthesis inhibition counterscreen; in the data active means max response mostly above about 13%, no sharp cut-off; inactive means mostly below about 14%; further: read at 38.3 µM for the half of the compounds with a filed dose; 0% is about no effect
Pf growth 96h: inhibits malaria parasite growth, 96 h; P. falciparum luciferase reporter growth, 96 h; Potency, µM (doses to about 28.7 µM), for the others: at the top dose activity change, negative = inhibition, hits mostly inhibitors; 320,000 compounds, 6.9% hits; AID 504834; further: potency means the concentration at half of the fitted maximal effect; on the % scale 0 is the no-effect control and ±100 the full control effect
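96 h incubation, 37 C, 5% CO2, of luciferase-reporter P. falciparum-infected RBCs (2% hematocrit, 0.05% parasitemia final) with test compounds; endpoint luminescence.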
Pf growth 48h: inhibits P. falciparum growth in the first generation, 48 h; P. falciparum luciferase growth in erythrocytes, 48 h; Potency, µM (top dose mostly 28.7 µM), without a hit: top-dose activity change, negative = inhibition, hits mostly inhibitors; 310,000 compounds, 5.9% hits; AID 504832; further: potency means the concentration at half of the fitted maximal effect; on the % scale 0 is the no-effect control and ±100 the full control effect
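Growth was read as firefly luciferase luminescence after a 48 h, 37 C, 5% CO2 exposure of compounds to reporter-bearing P. falciparum cultures (0.1% parasitemia, 2% hematocrit final) in Albumax-supplemented RPMI 1640.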
* marks the source's active call; other numbers are inactive results; ? = inconclusive; . = no result shown; [ ] = dose if it differs, or a comment. A selection: hits, their analogues and other compounds. The true share with any hit is near 21%. Unless noted, the call rests on the fitted dose curve; in most records, active means well fitted inhibition curve with a large enough effect; inconclusive means small, poorly fitted or top-dose-only effect, or another doubt; inactive means no such curve, though single readings can be large or run the other way.

SMILES	Shiga toxin inh	NS1 inh	Cycloheximide cs	Pf growth 96h	Pf growth 48h
CCCCCC1CCC(C(=O)N2CCOCC2)CC1 (centres undefined)	-0.9	-14.0%	0.7	40.3%	39.3%
CCOC(=O)Cn1c(=O)cc(C)c2ccccc21	19.8	4.6%	0.5	26.7%	0.3%
Nc1nnc(SCC(=O)N2CCc3ccccc3C2)s1	7.1	.	10.8	453.5%	?
CC(=O)Nc1ccc(S(=O)(=O)NC(CC(=O)NCCc2ccccc2)C(C)C)cc1 (centres undefined)	52.0	-6.3%	30.6*	14.1%	.
CC1=C(C(=O)OC2CCCC2)C(c2coc3ccc(C)cc3c2=O)C2=C(CCCC2=O)N1 (centres undefined)	-5.8	.	-3.1	4.1%	?
Cc1ccc2[nH]c(=O)c(CN(Cc3nnnn3C3CCCC3)C3CCCCC3)cc2c1	0.6	-51.2%	-1.4	.	1.1%
O=c1[nH]c2cc3c(cc2cc1CN(Cc1nnnn1C1CCCC1)C1CCCC1)OCCO3	49.2	4.3%	19.1	9.28µM*	.
COc1ccc(-c2nc3c4ccccc4ccn3c2CN2CCOCC2)cc1OC	73.7*	0.3%	32.2*	-2.2%	-8.3%
COc1ccc(C2CC(c3ccccc3)=NN2c2ccc(S(N)(=O)=O)cc2)cc1OC (centres undefined)	-10.9	13.6%	7.2	?	?
CCOC(=O)/C(=N\Nc1ccccc1Cl)N1CCN(C)CC1	-2.2	-3.7%	-2.7	21.9%	25.8%
Cc1ccc2nc(-c3ccc(-c4ccccn4)s3)cn2c1	68.6*	-63.9%	44.7*	177.1%	78.5%
O=C(C=C1SCCS1)/C=C/c1ccco1	70.7*	-7.5%	36.7*	331.0%	297.0%
O=C(NCC1CCCO1)c1cccc(Oc2ccccc2)c1 (centres undefined)	53.4*	-20.3%	33.5*	43.4%	62.2%
Cc1ccc(Cn2ccc(NC(=O)c3cc(-c4ccc(Cl)cc4)on3)n2)cc1	12.7	12.3%	-2.0	14.2%	68.6%
COc1cccc(C(=O)Nc2ccc(NC(=O)c3ccco3)c(Cl)c2)c1	63.8*	.	30.3*	?	119.2%
Cc1nn(-c2ccccc2)c(C)c1C(=O)OCC(=O)N(C)c1c(N)n(Cc2ccccc2)c(=O)[nH]c1=O	.	.	.	11.7µM*	?
CCOc1ccc(C(=O)Nc2ccc(NC(=O)c3ccco3)c(Cl)c2)cc1Cl	-7.9	6.4%	4.1	16.6%	.
O=C(NC(NCc1ccccc1)C(Cl)(Cl)Cl)c1cccnc1 (centres undefined)	-3.9	-6.9%	-1.1	24.0%	-2.9%
Cc1ccc(NC(=O)C(NCc2ccccn2)c2ccccc2)cc1 (centres undefined)	100.7*	.	37.0*	?	?
COc1ccc(-c2noc(C3CCCN(S(=O)(=O)c4cccc(Cl)c4C)C3)n2)cc1OC (centres undefined)	8.0	7.0%	5.7	?	13.1µM*
COc1ccccc1C(=O)N/N=C/c1ccc(Cl)s1	78.1*	-26.4%	49.2*	?	41.8%
O=S(=O)(Nc1cccc(-c2ccc3nncn3n2)c1)c1ccc(Cl)s1	-3.3	.	-1.0	-5.1%	-9.5%
COc1ccc(C(=O)/C=C/c2ccc(OC)c(O)c2)c(F)c1	61.4*	-27.9%	67.8*	?	?
CC1CCc2c(sc(NC(=O)c3nc4ncccn4n3)c2C#N)C1 (centres undefined)	-7.2	?	-1.0	306.7%	101.0%
CC1CCN(C(=O)CSc2nnc(CN3CCOCC3)n2-c2ccccc2)CC1	-12.3	4.5%	8.3	.	1.5%
SMILES	Shiga toxin inh	NS1 inh	Cycloheximide cs	Pf growth 96h	Pf growth 48h
COc1ccc(C)cc1NC(=O)CN(C)S(=O)(=O)c1cnc[nH]1	-11.1	6.6%	-2.8	.	24.9%
O=C(COC(=O)/C=C/c1ccc(Br)o1)Nc1ccccc1F	2.4	.	0.5	10.9%	6.4%
Cc1cccc(OCC(=O)Nc2sc3c(c2C#N)CCC3)c1	60.2*	13.3%	21.2*	75.2%	49.2%
Cc1ccccc1/C=C\c1nc2ccccc2c(=O)[nH]1	89.2*	-7.5%	45.8*	0.0%	?
COc1ccccc1N1CCN(C(CNS(=O)(=O)c2cccs2)c2cccnc2)CC1 (centres undefined)	-9.6	-6.7%	-3.0	?	10.4µM*
COc1cc2c(cc1OC)-c1c3c(cc4c1[C@@H](C2)N(C)CC4)OCO3	-24.3	-5.2%	-5.4	?	?
Cn1c(=S)n(CCC(=O)O)c2ccccc21	4.4	5.0%	3.2	16.6%	11.8%
CCCCCCCc1ccc(-c2ccc(O)cc2)nc1	80.7*	-66.0%	30.7*	5.6%	?
O=C(CCCN1CCC(O)(c2ccc(Br)cc2)CC1)c1ccc(F)cc1	.	.	.	4.05µM*	8.28µM*
COc1ccc(OC)c(C2c3[nH]c4ccccc4c3C[C@H]3C(=O)N(C4CC4)CC(=O)N23)c1 (some centres undefined)	-10.8	11.2%	-5.8	?	?
CCSC(SCC)[C@H](O)[C@@H](O)[C@H](O)[C@H](O)CO	-10.8	0.8%	-2.9	7.5%	10.4%
CCN(Cc1ccccc1)C(=O)c1cc(COc2c(F)cccc2F)on1	18.0	-3.6%	12.9*	13.6%	-14.1%
COc1ccccc1-c1coc2c(CN3CCCCC3C)c(O)ccc2c1=O (centres undefined)	.	8.6%	-1.0	?	?
CN(C)CCCN(C(=O)c1ccc(S(=O)(=O)N(C)Cc2ccccc2)cc1)c1nc2cc3c(cc2s1)OCO3	-8.4	14.7%	-3.3	?	?
COCCOC(=O)c1[nH]c2c(c1C)C(=O)CC(c1ccc(N(C)C)cc1)C2 (centres undefined)	13.9	-4.3%	13.9*	?	11.7µM*
CCN1CCN(C(=S)Nc2cccc([N+](=O)[O-])c2)CC1	-16.2	-8.3%	3.1	109.2%	-14.6%
C=Cn1c(C(=O)O)ccc1-c1ccc(CC)cc1	34.7	-126.6%	41.6*	105.4%	?
Nc1nc(SCc2ccc(Cl)cc2Cl)n[nH]1	27.4	-3.2%	20.7*	.	27.1%
COc1cc(NC(=O)C2CSC3(C)CCC(=O)N23)c(OC)cc1Cl (centres undefined)	.	.	.	4.6%	?
COCCN(C(=O)Cn1c(C(F)(F)F)nc2ccccc21)c1c(N)n(Cc2ccccc2)c(=O)[nH]c1=O	-1.4	-2.8%	-2.3	14.7µM*	?
CC1CCN(C(=O)c2[nH]cnc2C(=O)N[C@@H](Cc2ccccc2)C(=O)OC(C)(C)C)CC1	-7.8	19.2%	1.0	51.2%	15.5%
Cc1ccc(C(=O)NC(=S)Nc2ccc3c(c2)OCCO3)c(C)c1	71.0*	-48.1%	33.2*	?	48.7%
O=C(/C=C/c1ccco1)NC1CCCC1	27.8	-1.3%	7.2	?	-4.4%
Cn1c(CSCc2ccc(F)cc2)n[nH]c1=S	-2.7	8.3%	1.1	13.1µM*	-7.2%
Cc1ccc(-c2nnc(N(C)C(=O)c3cccnc3)s2)cn1	15.9	-4.4%	10.5	0.6%[5.75 µM]	32.4%
CC(C)(C)NC(=O)COC(=O)CCC(=O)c1cccs1	-19.4	.	-2.2	20.1%	-3.1%
O=C(Nc1ccc2c(c1)OCO2)C1(S(=O)(=O)c2ccc(Cl)cc2)CC1	35.7	-6.2%	18.2	1.85µM*	-0.7%
C/C(=N/NC(=S)Nc1cccc(C)c1)c1cccc([N+](=O)[O-])c1	9.7	13.4%	-3.5	11.6%	11.7µM*

Screening data (PubChem BioAssay)
